# An excerpt weighted towards active compounds, which were near 6.6% of everything screened.
# KB-3-1 tox – qHTS assay for MDR1-selective chemotherapeutics: Primary screen using the parental adenocarcinoma cell KB-3-1 | AID 1347075, 2019 | KB-3-1 viability, CellTiter-Glo ATP luminescence, 72 h | 400,000 tested, 1.4% active | Potency, µM (highest dose often 46.1 µM), most hits filed as cytotoxic; also: nearly all actives have a fitted effect of over 60% in size
#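 Multi-concentration cytotoxicity screen in KB-3-1 cells grown in DMEM lacking phenol red with 10% FBS. After 72 h at 37 °C with compound, ATP-dependent luminescence was recorded.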
# RGS4 inhibitor – Inhibitors of Regulator of G Protein Signaling (RGS) 4: qHTS | 390,000 tested, 0.039% active | Regulator of G-protein signaling 4 (Homo sapiens), P49798 | Potency, µM (doses to about 114 µM), hits mostly inhibitors | Transcreener GDP fluorescence polarization, RGS4-accelerated GTP hydrolysis | AID 504845, 2011; also: nearly all actives have a fitted effect of over 75% in size
# Target sequence (P49798 whole entry, looked up): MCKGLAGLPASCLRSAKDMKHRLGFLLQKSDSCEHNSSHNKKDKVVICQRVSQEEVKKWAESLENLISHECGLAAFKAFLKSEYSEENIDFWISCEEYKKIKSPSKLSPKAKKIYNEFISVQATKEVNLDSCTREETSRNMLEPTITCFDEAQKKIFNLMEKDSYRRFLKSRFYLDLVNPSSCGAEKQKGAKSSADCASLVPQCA
#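 MLSMR compounds (23 nl, pin-transferred) preincubated 10 min at room temperature with a 500nM (2x) first reagent, then RGS4 at 900nM (2x) plus Transcreener GDP mix added; fluorescence polarization (620/688 nm) read before and after 90 min at 30 °C.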
# SW480 rerep – A quantitative high throughput screen for small molecules that induce DNA re-replication in SW480 colon adenocarcinoma cells. SW480 DNA re-replication, Hoechst DNA content imaging, 48 h. Potency, µM (doses to about 46.1 µM), actives largely listed as activators. 340,000 tested, 1.8% active. AID 624297, 2012; also: nearly all actives have a fitted effect of over 55% in size
#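 Cells (250 per well) received 23 nL compound or DMSO by pin tool and were kept 48 hr at 37 C, 5% CO2. Nuclei were then stained with Hoechst for 40 min and scanned for DNA content.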
# KB-V1 cytotox – qHTS assay for MDR1-selective chemotherapeutics: Primary screen using the drug-selected MDR subline cells KB-V1; KB-V1 MDR cells viability, CellTiter-Glo, 72 h; Potency, µM (highest dose often 46.1 µM), usual class: cytotoxic; AID 1347076, 2019; 400,000 tested, 3.4% active; also: nearly all actives have a fitted effect of over 60% in size
#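 KB-V1 MDR subline cells in DMEM (phenol-red free, 10% FBS) exposed to compounds in qHTS concentration series for 72 h at 37 degrees C. Viability read by CellTiter-Glo luminescence; concentration-effect curves fitted after normalization and correction.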
# MCF10A rerep – A quantitative high throughput screen for small molecules that induce DNA re-replication in MCF 10a normal breast cells; AID 624296, 2012; Potency, µM (doses to about 46.1 µM), most hits filed as activators; MCF 10A DNA re-replication, Hoechst nuclear intensity, 48 h; 350,000 tested, 2.9% active; also: nearly all actives have a fitted effect of over 50% in size
# PTAP TSG101 blk – qHTS Assay for Iinhibitors of HIV-1 Budding by Blocking the Interaction of PTAP/TSG101 | Potency, µM (top dose mostly 115 µM), usual class: inhibitors | Tumor susceptibility gene 101 protein (Homo sapiens), Q99816 | 340,000 tested, under 10 active | Fluorescence polarization, FITC-PTAP peptide / Tsg101 binding; active = well fitted inhibition curve with a large enough effect in the main read-out, with a control signal flat, not every such curve was filed as active; inconclusive = small, poorly fitted or top-dose-only effect, or effect the other way, or a change in a side signal; inactive = no such curve, though single readings can be large or run the other way
# Target sequence (Q99816 whole entry, looked up): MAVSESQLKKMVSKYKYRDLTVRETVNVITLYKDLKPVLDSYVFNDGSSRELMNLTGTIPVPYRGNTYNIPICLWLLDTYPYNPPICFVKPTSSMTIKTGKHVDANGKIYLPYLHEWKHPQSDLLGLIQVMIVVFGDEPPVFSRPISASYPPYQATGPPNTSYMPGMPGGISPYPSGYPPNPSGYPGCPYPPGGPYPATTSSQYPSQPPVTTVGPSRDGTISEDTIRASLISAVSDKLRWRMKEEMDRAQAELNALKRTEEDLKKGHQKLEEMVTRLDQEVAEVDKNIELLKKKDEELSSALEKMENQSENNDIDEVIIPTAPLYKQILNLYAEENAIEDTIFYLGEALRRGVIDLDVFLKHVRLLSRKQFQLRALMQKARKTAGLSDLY
#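 Tsg101 binding domain (10 uM final) was mixed with compound and a FITC-labeled PTAP peptide (50 nM final) in HEPES pH 7.5 buffer with NaCl, Tween 20, EDTA and TCEP; fluorescence polarization was read after 20 min at r.t.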
# Hits are given with their value; - = inactive; ? = inconclusive; . = not tested or not shown; ! = not active in a repeat; [ ] = remark or other dose. Unless noted, calls follow the shape of the dose curve; as a rule, active = well fitted curve in the direction sought with a large enough effect; inconclusive = small, poorly fitted or top-dose-only effect, or another doubt; inactive = no such curve, though single readings can be large; an effect the other way counts as inactive or inconclusive.
SMILES,KB-3-1 tox,RGS4 inhibitor,SW480 rerep,KB-V1 cytotox,MCF10A rerep,PTAP TSG101 blk
CC(C)(C)OC(=O)N1CCC(c2nnc(SCc3ccccc3Cl)o2)CC1,-,-,.,9.2µM,.,.
CCOC(=O)C1CCN(C(=O)C2c3ccccc3C(=O)N(C)C2c2ccc(OC)cc2)CC1 (configuration not stated),-,-,-,-,-,-
Cc1ccc(NC(=O)COc2cccc3c2OC(C)(C)C3)c(O)c1,-,-,-,18µM,-,-
Cc1ccc(C(=O)N2CCN(c3ncccn3)CC2)cc1S(=O)(=O)N1CCCCC1,-,-,-,23µM,-,-
Cc1cc(Cl)ccc1OCC(=O)NCC(c1cccs1)N1CCOCC1 (configuration not stated),?,-,-,7.3µM,-,-
COc1ccc(NC(=O)c2ccc(-c3nc(CSc4ccc(C)cc4)c(C)o3)cc2)cc1Cl,-,-,.,?,.,.
O=C(COC(=O)c1ccccc1OCCOc1ccccc1)Nc1ccc(Br)cc1,?,.,.,-,.,.
COc1ccc(OC)c(C2CC(=O)Nc3c2c(=O)n(C)c2ncnn32)c1 (configuration not stated),-,-,.,-,.,.
COc1ccc(NC(=O)c2cc(-c3cc(OC)c(OC)c(OC)c3)nc3ccccc23)cc1OC,?,-,-,21µM,-,-
O=C(Nc1ccc(Cl)cc1)C1CCCN(c2ncnc3c2nc2n3CCCCC2)C1 (configuration not stated),?,-,-,-,16µM,-
Cc1ccc(NC(=O)c2cc(-c3ccccc3)nn2-c2ccccc2)c(Br)c1,?,-,-,-,?,-
COc1ccc(C(CNC(=O)c2cccc(S(=O)(=O)Nc3cccc(C)c3)c2)N2CCOCC2)cc1 (configuration not stated),-,-,-,21µM,-,-
Cc1oc2c(c1C(=O)N1CCC(C)CC1)C(=O)c1ccccc1C2=O,21µM,-,12µM,18µM,-,-
CN(C)c1ccc(-c2nn3c(-c4cccnc4)nnc3s2)cc1,-,-,-,?,-,-
Cc1c(C(=O)Nc2nc(-c3ccccn3)cs2)oc2ccccc12,?,?,-,-,23µM,-
COC(=O)C(=O)Nc1nnc(COc2ccccc2)s1,-,-,-,-,?,-
Cc1cccc(C(=O)Nc2ccc(C(=O)OCc3cc(=O)n4nc(CC(C)C)sc4n3)cc2)c1,.,-,.,.,.,.
CC1CCc2nc(/C(C#N)=C/c3ccncc3)sc2C1 (configuration not stated),-,-,7.3µM,?,?,-
Cc1cccc(/C=C/C(=O)c2cc(Br)ccc(=O)c2O)c1,?,-,?,?,10.3µM,-
O=C(c1cccc([N+](=O)[O-])c1)N1CCN(c2cccc(Cl)c2)CC1,18µM,-,?,5.8µM,16µM,-
C[n+]1ccccc1COc1ccc(C(C)(C)C)cc1,23.1µM,-,-,?,-,-
CC(NC(=O)CCC(=O)c1ccc(F)cc1)C1CC2CCC1C2 (configuration not stated),-,-,?,-,10.3µM,-
COc1ccc2c(c1)CC(NC(=O)Nc1ccc(NC(C)=O)cc1)CO2 (configuration not stated),-,-,.,-,.,.
Cc1cccc(NC(=O)CCNS(=O)(=O)c2ccc3c(c2)CCCC(=O)N3)c1C,-,-,.,-,.,.
Cc1cccc(N2CCN(C(=O)C3CCN(S(=O)(=O)c4cccs4)CC3)CC2)c1C,-,-,.,-,.,.
SMILES,KB-3-1 tox,RGS4 inhibitor,SW480 rerep,KB-V1 cytotox,MCF10A rerep,PTAP TSG101 blk
COc1cc(-c2nnc(Sc3ccc(C(F)(F)F)cc3[N+](=O)[O-])o2)cc(OC)c1OC,-,-,?,-,18µM,-
CCOc1cccc(C(=O)Nc2ccc(N(CC)CC)cc2)c1,?,-,18µM,-,18µM,-
COc1cccc(C(=O)Nc2ncc3c(n2)CC(c2ccc(OC)cc2OC)CC3=O)c1 (configuration not stated),?,-,6.5µM,5.2µM,2.3µM,-
CCOc1ccc(NC(=O)CC(=O)Nc2ccc(OCC)cc2)cc1,-,-,-,-,-,-
N=c1c(C(=O)NCCc2ccccc2)cc2c(=O)n3ccccc3nc2n1CC1CCCO1 (configuration not stated),-,-,2.6µM,-,18µM,-
CN1CCN(NC(=O)c2cc(-c3ccc(Cl)s3)nc3ccccc23)CC1,-,-,16µM,-,15µM,-
O=c1c2sccc2n(Cc2cccc(F)c2)c(=O)n1-c1ccc(F)cc1,-,-,-,8.2µM,?,-
O=C(Nc1ccc([N+](=O)[O-])cc1Cl)c1cc(Cl)ccc1O,1.2µM,?,3.2µM!,1µM,?,-
CCCCSCCCNC(=O)C1CCN(Cc2nc(-c3ccc(CC)cc3)oc2C)CC1,-,-,.,-,.,.
Cc1cccc(-n2c(C)cc(/C=C3\NC(=O)NC3=O)c2C)c1,-,-,?,?,16.4µM,-
CCC1=Nc2cc(C(=O)NCCN3CCCC3)ccc2Sc2ccccc21,-,-,-,-,?,-
Cc1cccc2cc(CN(Cc3ccco3)C(=O)NC3CCCCC3)c(=O)[nH]c12,-,-,-,3.7µM,-,-
COc1ccc(Cl)cc1NC(=O)CN1Cc2ccccc2C1=O,?,-,.,5.2µM,.,.
O=C(CNS(=O)(=O)c1ccc(F)cc1)N1CCCC1,-,-,-,-,?,-
CCOC(=O)N1CCC(N(C(=O)Nc2cccc(OC)c2)C(C)CC)CC1 (configuration not stated),-,-,-,18µM,-,-
CC(=O)c1ccc(C2CC34CNS(=O)(=O)C3CC2O4)cc1 (configuration not stated),.,-,.,.,.,.
COc1ccc(-c2nn3c(-c4cccc(C)c4)nnc3s2)cc1OC,-,-,?,16.4µM,?,.
Cc1cccc(N2CCN(S(=O)(=O)c3nnc(NC(=O)c4ccc(Cl)cc4)s3)CC2)c1,-,-,.,?,.,.
CCC(C(=O)Nc1ccc(C(C)C)cc1)n1nc(C)n2c(cc3cc(C)ccc32)c1=O (configuration not stated),-,-,.,-,.,.
CNC1CCc2cc(OC)c(OC)c(OC)c2-c2ccc(OC)c(=O)cc21 (configuration not stated),.,.,0.12µM,.,0.075µM,.
CC1CCC(C(=O)NC(C(=O)N2CCN(c3ccccn3)CC2)C(C)C)CC1 (configuration not stated),-,-,-,3.26µM,-,-
O=C(C1CCC(Cn2c(=O)c3sccc3n(Cc3cccc(F)c3)c2=O)CC1)N1CCCCC1 (configuration not stated),?,-,.,?,.,.
CCOC(=O)C1=C(N)Oc2ccc3ccccc3c2C1c1cccc(O)c1 (configuration not stated),-,-,-,-,?,-
